Drawing on PubChem BioAssay (NCATS), this text covers Potency for 21 compounds.

The structures appear in SMILES notation. Results filed as inconclusive are left out. A call without a number means that no potency is given here. Calls of active or inactive are those of the source. Calls follow the shape of the dose curve; as a rule, active = well fitted inhibition curve with a large enough effect; inconclusive = small, poorly fitted or top-dose-only effect; inactive = flat fitted curve, though single readings scatter.

For this assay, the target named is Calcium and integrin-binding protein 1 (Homo sapiens) (UniProt Q99828). The assay is described as follows: Primary qHTS for Identification of Calcium Integrin Binding Protein 1 (CIB1) Competitor (AID 1508620).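 Also: GST tagged CIB1 binding a fluorescein labelled alphaIIb integrin peptide tracer; top concentration of the series differs between compounds.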 The settings on record: CIB1-GST / FITC-alphaIIb peptide fluorescence polarization; series mostly up to 114 µM. Summed up: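 CIB1-GST (1 uM final) and compound incubated 15 min at room temperature before adding FITC-alphaIIb peptide tracer (100 nM final). Competition for binding read by fluorescence polarization (ex 480, em 540) after another 15 min at room temperature.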
Chain of Calcium and integrin-binding protein 1 (Homo sapiens) (Q99828 whole entry, looked up): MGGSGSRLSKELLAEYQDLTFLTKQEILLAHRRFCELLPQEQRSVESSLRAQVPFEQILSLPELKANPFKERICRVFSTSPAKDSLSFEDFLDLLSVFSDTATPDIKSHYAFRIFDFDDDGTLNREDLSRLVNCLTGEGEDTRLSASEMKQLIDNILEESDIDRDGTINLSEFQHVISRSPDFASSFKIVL
(qHTS replaces the single test concentration by a dilution series.)
As for `COc1cc(O)c(C(CC(=O)N2CCCC(C(=O)c3ccccc3)C2)c2ccc3c(c2)OCO3)c(OC)c1` (stereo unspecified), the Potency result was “inactive”.

Take `COc1ccc(C2Nc3ccccc3C(=O)N2Cc2ccccc2)cc1COc1ccc(C#N)cc1` (stereo unspecified): the Potency result was “inactive”. Next, `Cc1cc(N[S+](=O)([O-])c2cc3c(cc2F)NC(=O)CC3)ccc1Br`: “inactive”. For `O=C(c1ccccc1)N1CCN(c2nc(-c3cccs3)nc3ccccc23)CC1` the value was “inactive”; for `CC(=O)c1ccc(N2CCN(S(=O)(=O)c3ccc4c(c3)CCC(=O)N4)CC2)cc1`, “inactive”; for `CC(C)(C)OC(=O)N1CCN(c2ccc(NCc3ccc(-c4ccccc4F)o3)cc2)CC1`, “inactive”.

As for `O=C(NC(c1ccco1)c1cc(Cl)c2cccnc2c1O)c1ccccc1` (stereo unspecified), the Potency result is “inactive”.

Regarding `COC(=O)c1ccc2c(c1)S(=O)(=O)NC2=O`, the Potency result was “inactive”. As for `N#Cc1ccc(-c2ccc(CNc3ccc(N4CCC(C#N)CC4)cc3)o2)cc1`, the Potency result was “inactive”. Next, `Cc1sc(NC(=O)Cc2ccc3c(c2)OCO3)nc1-c1ccc2c(c1)CCN2C(=O)C1CCCCC1`: “inactive”. In the case of `Cc1c(C(=O)OCC2CCCO2)[nH]c2c1C(=O)CCC2` (stereo unspecified), the Potency entry was “inactive”. As to `Fc1cc(Nc2nc(-c3ccncc3)nc3ccccc23)ccc1-c1cn[nH]c1`, the Potency entry was “inactive”.

As for `O=C(O)c1ccc2c(c1)C(=O)N([C@H](Cc1ccc(Cl)cc1)C(=O)O)C2=O`, the Potency entry was “inactive”. Turning to `CSc1cnc(-c2ccccc2C(C)C)nc1NCc1ccc(-c2cccnc2)cc1`, the Potency entry was “inactive”. For `Cc1nc(C)c(-c2ccc3ncnc(NCCc4cnc[nH]4)c3c2)s1`, the Potency entry is “inactive”. For `Cc1ccc(Cn2ncc3c4sc(C)cc4n(C)c3c2=O)c(C)c1` the value was “inactive”; for `Oc1cccc2cc(NCc3ccccc3F)cnc12`, “inactive”. For `O=[S+]([O-])(Nc1ccccc1)c1ccc(NCc2cccc(Cl)c2F)cc1` the value was “inactive”; for `CC(C)(C)OC(=O)Cc1nnc(-c2nc3ccccc3[nH]2)s1`, “inactive”. For `O=C1c2ccccc2NC(c2ccc(-c3cccc(F)c3)o2)N1O` (stereo unspecified) the value was “inactive”. As for `CCOC(=O)c1[nH]c2c(c1C)CCC(c1ccco1)C2` (stereo unspecified), the Potency result was “inactive”.
